# Experimental data taken from the supplement of paper PMC3414501.
# Where a name gives a salt, the structure may show the parent alone. Values without a mark were called inactive.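 The calls were made as follows: active = HIS4 sensitivity z-score above 5 vs DMSO controls; inactive = score 5 or below.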
# Tested on: S. cerevisiae NKY1551 his4x/his4B, sporulating
# Assay: HIS4 meiotic recombination assay sensitivity score (z-score vs DMSO controls); higher = stronger inhibition of sporulation/recombination, active = hit call of the paper
# Settings: stock concentration (mM, diluted 1:100): 7.7
# Method: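 NIH Clinical Collection compounds were added 1:100 from stock (about 100 µM final) to S. cerevisiae. Growth: average doubling time (AvgG) over 24 h of BY4741 (wild-type) or AD1-9 (drug-efflux-pump deficient) in rich media. HIS4: the his4x/his4B heteroallelic recombination reporter strain (SK1) was sporulated 5 h with compound at 30°C, then colony density was read on -his plates after 48 h. Sensitivity score = (compound − mean of 8 DMSO controls)/SD of DMSO controls. Hit cutoffs are >2 for growth and >5 for sporulation.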
row,SMILES,HIS4 meiotic recombination assay sensitivity score
1,CCC(COC(=O)c1cc(OC)c(OC)c(OC)c1)(c1ccccc1)N(C)C (stereo not given) [Trimebutine maleate],-1.28

# Same assay, conditions: stock concentration (mM, diluted 1:100): 8.7
row,SMILES,HIS4 meiotic recombination assay sensitivity score
1,CC(NC(C)(C)C)C(=O)c1cccc(Cl)c1 (stereo not given) [Bupropion hydrochloride],1.07
2,CC(=O)O[C@H]1C[C@@H]2CC[C@@H]3[C@H](CC[C@@]4(C)[C@H]3C[C@H]([N+]3(C)CCCCC3)[C@@H]4OC(C)=O)[C@@]2(C)C[C@@H]1[N+]1(C)CCCCC1 [Pancuronium],-0.44

# Same assay, conditions: stock concentration (mM, diluted 1:100): 8.9
row,SMILES,HIS4 meiotic recombination assay sensitivity score
1,COc1ccc(C(CN(C)C)C2(O)CCCCC2)cc1 (stereo not given) [Venlafaxine hydrochloride],1

# Same assay, conditions: stock concentration (mM, diluted 1:100): 9.7
row,SMILES,HIS4 meiotic recombination assay sensitivity score
1,CN1CCC(c2ccc(F)cc2)C(COc2ccc3c(c2)OCO3)C1 (stereo not given) [Methyl paroxetine],10.7 (active)

# Same assay, conditions: stock concentration (mM, diluted 1:100): 9.9
row,SMILES,HIS4 meiotic recombination assay sensitivity score
1,CCCCCCCCCOc1ccc2[nH]cc(CCN)c2c1 [5-Nonyloxytryptamine],-2.09

# Same assay, conditions: stock concentration (mM, diluted 1:100): 10
row,SMILES,HIS4 meiotic recombination assay sensitivity score
1,NCCc1ccccn1 [2-(2-aminoethyl)pyridine],-0.1
2,COc1ccc(CCN)cc1OC [Homoveratrylamine],-1.74
3,Oc1ccc2c3c1O[C@H]1[C@@H](O)CC[C@@]4(O)[C@@H](C2)N(CC2CCC2)CC[C@]314 [Nalbuphine],-0.56
4,c1ccc(Cn2ccnc2)cc1 [1-Benzylimidazole],-0.23
5,CC(O)(CS(=O)(=O)c1ccc(F)cc1)C(=O)Nc1ccc(C#N)c(C(F)(F)F)c1 (stereo not given) [Bicalutamide],-0.62
6,C#CCN(C)[C@H](C)Cc1ccccc1 [Selegiline],0.06
7,c1cncc([C@@H]2CCCN2)c1 [Nornicotine],-1.18
8,CCN(C(C)=O)c1cccc(-c2ccnc3c(C#N)cnn23)c1 [Zaleplon],-0.58
9,Oc1ccc2c3c1O[C@H]1c4[nH]c5ccccc5c4C[C@@]4(O)[C@@H](C2)N(CC2CC2)CC[C@]314 [Naltrindole],-0.51
10,CN1C(=O)CN=C(c2ccccc2)c2cc([N+](=O)[O-])ccc21 [Nimetazepam],-0.26
11,CCCN1C[C@H](CSC)C[C@@H]2c3cccc4[nH]cc(c34)C[C@H]21 [Pergolide mesylate],-0.45
12,Cc1nnc2n1-c1ccc(Cl)cc1C(c1ccccc1)=NC2 [Alprazolam],1.57
13,NC(=O)C[S+]([O-])C(c1ccccc1)c1ccccc1 (stereo not given) [Modafinil],-0.33
14,N=C(NCc1ccc(Cl)cc1)SCCCc1c[nH]cn1 [Clobenpropit],-0.07
15,COC(=O)N1CCN(C(=O)Cc2ccc(Cl)c(Cl)c2)C(CN2CCCC2)C1 (stereo not given),-0.89
16,CNCC(O)c1ccc(O)cc1 (stereo not given) [Synephrine],-1.28
17,FC(F)(F)c1cccc(N2CCNCC2)c1,8.84 (active)
18,Oc1cc2c(cc1O)[C@H]1c3ccccc3CN[C@@H]1CC2,2.29
19,C[C@]12CC[C@H]3[C@@H](CCC4=CC(=O)CC[C@@H]43)[C@@H]1CC[C@@H]2O [19-Nortestosterone],1.09
20,CS(=O)(=O)Nc1ccc(Cc2noc(-c3ccc4[nH]cc(CCN)c4c3)n2)cc1,-0.76
21,CN=C1CN(O)C(c2ccccc2)=c2cc(Cl)ccc2=N1 [Chlordiazepoxide],-1.07
22,O=C1CN=C(c2ccccc2)c2cc([N+](=O)[O-])ccc2N1 [Nitrazepam],-0.13
23,O=C(O)C(Cl)Cl [Dichloroacetic acid],-0.62
24,O=c1c2ccccc2[se]n1-c1ccccc1 [Ebselen],-0.37
25,c1ccc2c(c1)Nc1ccccc1S2 [Phenothiazine],2.62
26,C=C1C[C@@H]2[C@H](CC[C@]3(C)C(=O)CC[C@@H]23)[C@@]2(C)C=CC(=O)C=C12 [Exemestane],3.99
27,CNC1CC(c2ccc(Cl)c(Cl)c2)c2ccccc21 (stereo not given) [Indatraline],-0.83
28,COc1ccc2[nH]cc(CCN)c2c1 [5-Methoxytryptamine],-1.35
29,O=C1Nc2ccc(Cl)cc2C(c2ccccc2Cl)=NC1O (stereo not given) [Lorazepam],0.95
30,CC(C)[C@]12O[C@H]1[C@@H]1O[C@]13[C@]1(O[C@H]1C[C@H]1C4=C(CC[C@@]13C)C(=O)OC4)[C@@H]2O [Triptolide],0.28

# Same assay, conditions: stock concentration (mM, diluted 1:100): 10.1
row,SMILES,HIS4 meiotic recombination assay sensitivity score
1,C=C(C)CN1CC[C@]23c4c5ccc(O)c4O[C@H]2c2[nH]c4ccccc4c2C[C@@]3(O)C1C5,3.9
2,CC(NC(C)(C)C)C(=O)c1cccc(Cl)c1 (stereo not given) [Amfebutamone hydrochloride],-0.33
3,C[C@]12CC[C@H](O)CC1=CC[C@@H]1[C@@H]2CC[C@@]2(C)[C@H]1CC[C@]2(C)O [Methylandrostenediol],-1.02
4,NC(=O)OCCCc1ccccc1 [Phenprobamate],0.5
